Source: PubChem BioAssay
The list is not random: actives were taken first. Their share in the collection is about 10%.
G9a block – qHTS Assay for Inhibitors of Histone Lysine Methyltransferase G9a; Potency, µM (titrated, usually from 102 µM), inactives show at the top dose activity, negative = inhibition, usual class: inhibitors; actives 8.8% (n = 350,000); AID 504332, 2011; G9a H3K9 monomethylation, AlphaScreen, 2 h; note: potency is the fitted concentration of half-maximal effect; % is set by controls: 0 for no effect and ±100 for the full control effect; nearly all actives have a fitted effect of over 75% in size
Target sequence (Q96KQ7 913-1193 limits assumed): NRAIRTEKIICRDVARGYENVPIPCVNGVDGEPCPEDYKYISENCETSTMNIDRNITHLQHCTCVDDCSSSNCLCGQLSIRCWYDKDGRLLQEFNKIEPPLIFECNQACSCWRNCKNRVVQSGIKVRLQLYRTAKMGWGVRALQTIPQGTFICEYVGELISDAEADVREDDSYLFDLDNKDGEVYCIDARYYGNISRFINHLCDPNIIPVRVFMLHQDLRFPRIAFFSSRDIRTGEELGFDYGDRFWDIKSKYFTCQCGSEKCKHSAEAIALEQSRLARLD
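Chemiluminescent proximity detection of H3K9 monomethylation, read after 10 min bead incubation in the dark. Reaction: 20 nM G9a, 500 nM biotin-H3K9 peptide, 20 uM SAM cofactor, 2 h, room temperature, following 15 min enzyme-compound preincubation.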
HP1b chromo inh – HTS for Inhibitors of HP1-beta Chromodomain Interactions with Methylated Histone Tails; AlphaScreen HP1-beta / biotin-H3K9me3 peptide binding; Chromobox protein homolog 1 (Homo sapiens), P83916; actives 0.56% (n = 390,000); AID 540317, 2011; Potency, µM (highest dose often 114 µM), inactives show at the top dose activity change, negative = inhibition, usual class: inhibitors; note: potency is the fitted concentration of half-maximal effect; nearly all actives have a fitted effect of over 70% in size
Target sequence (P83916 whole entry, looked up): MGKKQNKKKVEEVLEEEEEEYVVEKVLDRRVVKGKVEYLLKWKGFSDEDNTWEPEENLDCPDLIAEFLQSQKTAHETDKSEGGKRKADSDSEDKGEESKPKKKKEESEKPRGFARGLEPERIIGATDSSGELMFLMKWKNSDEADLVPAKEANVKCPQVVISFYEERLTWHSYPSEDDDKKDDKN
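AlphaScreen: HP1-beta (50 nM) preformed 30 min with biotin-H3(1-18)K9me3 peptide (50 nM) in PBS pH 7.4, 0.01% Tween-20. Compound added for 30 min at RT, then streptavidin donor/nickel chelate acceptor beads (10 ug/mL) for 30 min.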
JMJD2A Tudor – qHTS Assay for Inhibitors of JMJD2A-Tudor Domain; Potency, µM (titrated, usually from 114 µM), without a hit: top-dose activity change, negative = inhibition, usual class: inhibitors; actives 4.4% (n = 390,000); AlphaScreen JMJD2A-Tudor / H3K4me3 peptide binding; note: potency is the fitted concentration of half-maximal effect; % is set by controls: 0 for no effect and ±100 for the full control effect; nearly all actives have a fitted effect of over 50% in size
BAZ2B block – qHTS Assay for Inhibitors of BAZ2B. Bromodomain adjacent to zinc finger domain protein 2B (Homo sapiens), Q9UIF8. AlphaScreen BAZ2B-H3K14Ac peptide displacement. Potency, µM (doses to about 114 µM), inactives show at the top dose activity change, negative = inhibition, actives largely listed as inhibitors. actives 4.4% (n = 360,000). AID 504333, 2011; note: potency is the fitted concentration of half-maximal effect; % is set by controls: 0 for no effect and ±100 for the full control effect; nearly all actives have a fitted effect of over 60% in size
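In this displacement format the biotinylated H3(5-23) peptide acetylated at Lys14 serves as ligand at 50 nM, with BAZ2B at 50 nM in PBS pH 7.4 containing 0.01% Tween-20. Donor and acceptor beads are 10 ug/mL final.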
CtBP-E1A inh – qHTS Assay for Inhibitors of the CtBP/E1A Interaction. AID 651724, 2012. CtBP / adenovirus E1A interaction (AlphaScreen). actives 0.49% (n = 340,000). AlphaScreen GST-E1A/His-CtBP binding, 1536-well; stronger effect = lower value. activity change, % (test concentration not listed); in the data active = activity change below about -65%; inconclusive = mostly about -30% to -63%; note: % is set by controls: 0 for no effect and ±100 for the full control effect
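Steps: dispense buffer (Tris pH 8.0, NaCl 300 mM, TCEP 1 mM, BSA, Tween 20); add 5X protein mix (GST-E1A, His-CtBP, 125 nM each); pin 23 nL compound; 2 h at 37 °C, dark; add 5X beads (50 ug/mL); 1 h; read.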
Six1-Eya2 blk – qHTS Assay for Inhibitors of the Six1/Eya2 Interaction; Homeobox protein SIX1 (Homo sapiens) + Protein phosphatase EYA2 (Homo sapiens), …; AlphaScreen GST-Six1/His-Eya2 binding, biochemical; stronger effect = lower value; activity change, % (no concentration beside the values); actives 0.56% (n = 360,000); AID 651725, 2012; in the data active = activity change below about -65%; inconclusive = mostly about -30% to -63%; note: % is set by controls: 0 for no effect and ±100 for the full control effect
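Homogeneous AlphaScreen proximity assay pairing GST-Six1 with His-tagged Eya2 (added as 5X mix: 250 nM and 500 nM) in 50 mM Tris pH 8.0, 300 mM NaCl, 1 mM TCEP. Glutathione donor and nickel acceptor beads; 1 h, 37 °C, dark.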
* marks the source's active call; other numbers are inactive results; ! = not active in a repeat; [ ] = another dose, or the depositor's remark. Unless noted, calls come from the whole dose curve; as a rule, active = well fitted inhibition curve with a large enough effect; inconclusive = small, poorly fitted or top-dose-only effect; inactive = no such curve, though single readings can be large or run the other way.

Results for O=C(C[C@H]1C/C=C\C[C@H](NC(=O)OCC2c3ccccc3-c3ccccc32)C(=O)OC[C@@H]2CCCN2C1=O)NCCO ?
HP1b chromo inh: 71%; JMJD2A Tudor: -5%; CtBP-E1A inh: 9; Six1-Eya2 blk: 7

What do the screens show for `CC1CCN(c2cc(C#N)c(C#N)cc2[N+](=O)[O-])CC1`?
G9a block: -3%[59 µM]; HP1b chromo inh: 32%; JMJD2A Tudor: -2%; BAZ2B block: 2%; CtBP-E1A inh: 1; Six1-Eya2 blk: -2

Results for C[C@@H](C(=O)NCCc1ccccc1)N1C(=O)N2CCc3c([nH]c4ccccc34)[C@@]2(C)C1=O ?
HP1b chromo inh: 2%; JMJD2A Tudor: -29%; BAZ2B block: -2%; CtBP-E1A inh: -5; Six1-Eya2 blk: -11

What do the screens show for `Cc1ccc(-c2n[nH]c(=S)n2C)cc1`?
G9a block: 10µM*; HP1b chromo inh: inconclusive; JMJD2A Tudor: 3.2µM*; BAZ2B block: 13%; CtBP-E1A inh: -3; Six1-Eya2 blk: -8

What do the screens show for `CCc1ccc(S(=O)(=O)N2CCN(c3ccc(Cl)c(Cl)c3)CC2)cc1`?
G9a block: 4%[59 µM]; HP1b chromo inh: 53%; JMJD2A Tudor: 15%; BAZ2B block: -1%

How did Cc1ccc(C2CCN(C(=S)NC(C)C)C2)cc1 (stereo not drawn) do in these assays?
G9a block: 1%; HP1b chromo inh: 49%; JMJD2A Tudor: inconclusive; BAZ2B block: -7%; CtBP-E1A inh: 10; Six1-Eya2 blk: 7

Results for COC(=O)[C@@]1(Cc2ccccc2)[C@H]2c3cc(C(=O)N4CCCC4)n(CCSCCO)c3C[C@H]2CN1C(=O)c1ccccc1 ?
G9a block: 25µM*; BAZ2B block: inconclusive

Results for CCCN1CNc2c(c(=O)[nH]c(=S)n2CCc2cc(OC)ccc2OC)C1 ?
HP1b chromo inh: 29%; JMJD2A Tudor: -10%

Results for COc1ccc(-c2noc(CN(C(=O)COc3cc(C)c(Br)c(C)c3)C(C)C)n2)cc1 ?
G9a block: 48%[59 µM]; HP1b chromo inh: 84%; JMJD2A Tudor: -7%; BAZ2B block: -3%

How did CCOc1ccc(OCCCC(=O)NCCc2ccc(OC)cc2)cc1 do in these assays?
HP1b chromo inh: 35%; JMJD2A Tudor: -11%; BAZ2B block: -10%; CtBP-E1A inh: -1; Six1-Eya2 blk: 2

Results for Cc1cccc(N2C(=O)CC(Sc3nc(C)cc(C)n3)C2=O)c1 (stereo not drawn) ?
G9a block: inconclusive; HP1b chromo inh: 60%; JMJD2A Tudor: -6%; BAZ2B block: inconclusive; CtBP-E1A inh: 4; Six1-Eya2 blk: 0

How did CC(C)C(CC(=O)NCc1ccco1)c1ccco1 (stereo not drawn) do in these assays?
G9a block: 40µM*; HP1b chromo inh: 10%; JMJD2A Tudor: -28%; BAZ2B block: inconclusive; CtBP-E1A inh: 3; Six1-Eya2 blk: -1

What do the screens show for `O=C1C(O)=C(O)C(=O)C(O)=C1O`?
G9a block: 6.3µM*!

Results for COc1ccc(S(=O)(=O)Nc2cccc3c2O[C@H](CN(C)C(=O)NC(C)C)[C@@H](C)CN([C@H](C)CO)C3=O)cc1 ?
HP1b chromo inh: 19%; JMJD2A Tudor: -13%; CtBP-E1A inh: -23; Six1-Eya2 blk: -3

How did CCN(CC)S(=O)(=O)c1ccc(C(=O)NCc2nnc(SCC(=O)OC)n2C)cc1 do in these assays?
G9a block: 5%; HP1b chromo inh: 23%; JMJD2A Tudor: -1%; BAZ2B block: 7%; CtBP-E1A inh: 2; Six1-Eya2 blk: 5

How did COc1ccc(CCNC(=S)N2CCN(S(=O)(=O)c3ccc(C)cc3)CC2)cc1 do in these assays?
G9a block: 50µM*; HP1b chromo inh: 6%; JMJD2A Tudor: 3%; BAZ2B block: 10%; CtBP-E1A inh: -12; Six1-Eya2 blk: -15
